From PubChem BioAssay come the findings set out here.

Experiment [1] in a line: reducers of endogenous Her2 protein level, primary screen, SKBR3 breast tumor cells, AlphaScreen, ATP viability (AID 461;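 active = Her2 level under about 52% in both replicate screens, with viability over 70% of control, limit read from the data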;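 as to Her2 level: lower value means less Her2 protein in the cells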;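 as to viability: percent of carrier control wells set as 100% viability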). Particulars: 18-24 h, measured here: SKBR3 viability, ATP luminescence, at 10 µM. For orientation: Alpha assays give light when donor and acceptor beads are brought close together.
The target of experiment [2] is Receptor tyrosine-protein kinase erbB-2 (Homo sapiens) (UniProt P04626). Described as above. The conditions noted are these: 18-24 h, at 10 µM, stronger effect = lower value.
Experiment [3] is described as follows: SK-BR-3 cell growth inhibitors, pilot screen, 24 h, human (AID 572;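 active = viability at or below 10% of carrier control in both of two separate runs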;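 also: compound exposure lasted between 18 and 24 h rather than exactly 24 h; 100% = carrier-treated control wells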). Particulars: SK-BR-3 viability, CellTiter-Glo luminescence, at 10 µM, stronger effect = lower value.
Experiment [4] in a line: HUVEC growth inhibition – cell-based, human, primary screen (AID 575;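 active = viability at or below 30% in both replicate assays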;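 also: 100% = median of untreated cell wells with 0.1% DMSO on each plate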). Particulars: HUVEC proliferation, CellTiter-Glo luminescence, 72 h; at 10 µM; stronger effect = lower value. (In ATP-based viability assays light output follows the ATP content of the culture.)
Experiment [5] can be described thus: growth inhibitors of H69AR lung tumor, primary screen, human, duplicate replicates (AID 580;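 active = viability at or under a set limit in both replicates, limit being median viability minus 3 SD, cut at about 48% in these data, passing the limit was not always enough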;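 also: 100% = mean luminescence of untreated wells and 0% = no signal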). The conditions noted are these: H69AR lung tumor cells viability, ATP luminescence, 72 h; at 10 µM; stronger effect = lower value.
Experiment [6] is described as follows: reversal of MRP1-mediated doxorubicin resistance, pilot screen, H69AR cells, doxorubicin co-treatment (AID 601;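 active = viability loss from added drug above about 55%, and viability with drug at most 40%, in both replicates, limit read from the data, passing the limit was not always enough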). The conditions noted are these: CellTiter-Glo, 72 h, at 10 µM; for differential viability (reversal): stronger effect = higher value.
Experiment [7] in a line: 384-well plate pilot, post-Golgi transport modulator project, inhibition of yeast transport mutant growth (AID 636; in the data active = inhibition above about 31%). The conditions noted are these: absorbance 615 nm, about 18 h, stronger effect = higher value.
Experiment [8] can be described thus: growth suppression of yeast trafficking mutant, preliminary HTS, modulators of trafficking downstream of Golgi apparatus project, 1536-format plate, OD 615 nm (AID 637; in the data active = inhibition above about 30%). The conditions noted are these: yeast transport mutant growth, absorbance 615 nm, 18 h; stronger effect = higher value.
Experiment [9] can be described thus: OD615 S. cerevisiae growth inhibition, permissive medium, pilot counter-assay, permissive growth control for S. cerevisiae lifespan shortening project (AID 705). Particulars: OD615, 24 h, at 10 µM, stronger effect = higher value.
Experiment [10] can be described thus: Restrictive medium S. cerevisiae growth inhibition, OD615, pilot screen of yeast lifespan reduction project, restrictive growth control (AID 706;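 active = growth inhibition above a set limit, 3 SD over mean compound inhibition, in both replicates, cut at about 43% in these data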;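 also: modified DeaD lifespan yeast strain shifted to restrictive glucose medium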). The conditions noted are these: OD615, 48 h, at 10 µM, stronger effect = higher value.
The nature of experiment [11]: viability gain of MRP-1-high H69AR cells under doxorubicin, pilot screen, MRP-1 activator project, CellTiter-Glo, duplicate (AID 807;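 active = viability increase at or above a cutoff of the median across tested compounds plus 3 SD, cut at about 8.5% in these data, passing the limit was not always enough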;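 also: compound pretreatment 18-22 h then 72 h combined with doxorubicin; 0% = doxorubicin alone and 100% = vehicle without doxorubicin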). The conditions noted are these: H69AR viability with doxorubicin, CellTiter-Glo luminescence; at 10 µM; stronger effect = higher value.
Experiment [12] can be described thus: growth suppression of beta-catenin knockout HCT116, pilot screen, human colon tumor cells (AID 823;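 active = cell viability at or below a set limit in both duplicate runs, the limit being the all-compound median minus 4 SD, cut at about 23% in these data, passing the limit was not always enough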;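 also: 0% = wells killed by 20 µM Hyamine and 100% = untreated DMSO cell wells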). The conditions noted are these: CellTiter-Glo, 60 h, at 10 µM, stronger effect = lower value.
Experiment [13] can be described thus: growth suppression of PTEN-deleted HCT116, pilot screen, cell-based, HCT116 clonal line, CellTiter-Glo (AID 824;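 active = viability at or below 27.92% in each of two runs, the all-compound median minus 4 SD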;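 also: 0% = 20 µM Hyamine control and 100% = vehicle cell control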). The conditions noted are these: 60 h, at 10 µM, stronger effect = lower value.
Experiment [14] is described as follows: inhibitors of the yeast RAM network, pilot screen, dse1pr::URA3 reporter, 5-FOA selection (AID 869;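 active = inhibition over a set limit, the all-compound mean plus 3 SD, in both replicate runs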;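 also: 0% = DMSO wells with no growth and 100% = 10 µM 1-NA-PP1 with full growth; RAM network block rescues cells from 5-FOA so hits raise OD615 growth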). The conditions noted are these: S. cerevisiae dse1pr::URA3 5-FOA growth, OD615, 2 d; at 10 µM; stronger effect = higher value; strain carries analog-sensitive mutant Cbk1 kinase.
A short description of experiment [15]: RAM signaling pathway blockade in yeast – S. cerevisiae, Pdr1DBD-CYC8 efflux-inhibited sensitized strain, primary screen (AID 1298;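 active = RAM network inhibition above 8.4% in each of two replicates, 3 SD over the compound average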;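 also: 0% = DMSO untreated cells without growth and 100% = 10 µM 1-NA-PP1 full growth; higher means more yeast growth rescued from 5-FOA killing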). Particulars: S. cerevisiae cbk1-as DSE1-URA3 strain, 5-FOA growth OD615, 2 d; at 50 µM; stronger effect = higher value.
[16] abbreviates: H69AR cells + 2 uM doxorubicin, measured here: viability with 2 uM doxorubicin, stronger effect = lower value.
Setting [17] is: H69AR cells, compound alone cytotoxicity.

Inconclusive results are not listed. The source made the active and inactive calls.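 The calls were made as follows, unless noted: active = growth inhibition above 25% in both replicates, a cutoff set 3 SD above the mean; inconclusive = above 25% in only one replicate; inactive = the rest.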

Chain of Receptor tyrosine-protein kinase erbB-2 (Homo sapiens) (P04626 whole entry, looked up): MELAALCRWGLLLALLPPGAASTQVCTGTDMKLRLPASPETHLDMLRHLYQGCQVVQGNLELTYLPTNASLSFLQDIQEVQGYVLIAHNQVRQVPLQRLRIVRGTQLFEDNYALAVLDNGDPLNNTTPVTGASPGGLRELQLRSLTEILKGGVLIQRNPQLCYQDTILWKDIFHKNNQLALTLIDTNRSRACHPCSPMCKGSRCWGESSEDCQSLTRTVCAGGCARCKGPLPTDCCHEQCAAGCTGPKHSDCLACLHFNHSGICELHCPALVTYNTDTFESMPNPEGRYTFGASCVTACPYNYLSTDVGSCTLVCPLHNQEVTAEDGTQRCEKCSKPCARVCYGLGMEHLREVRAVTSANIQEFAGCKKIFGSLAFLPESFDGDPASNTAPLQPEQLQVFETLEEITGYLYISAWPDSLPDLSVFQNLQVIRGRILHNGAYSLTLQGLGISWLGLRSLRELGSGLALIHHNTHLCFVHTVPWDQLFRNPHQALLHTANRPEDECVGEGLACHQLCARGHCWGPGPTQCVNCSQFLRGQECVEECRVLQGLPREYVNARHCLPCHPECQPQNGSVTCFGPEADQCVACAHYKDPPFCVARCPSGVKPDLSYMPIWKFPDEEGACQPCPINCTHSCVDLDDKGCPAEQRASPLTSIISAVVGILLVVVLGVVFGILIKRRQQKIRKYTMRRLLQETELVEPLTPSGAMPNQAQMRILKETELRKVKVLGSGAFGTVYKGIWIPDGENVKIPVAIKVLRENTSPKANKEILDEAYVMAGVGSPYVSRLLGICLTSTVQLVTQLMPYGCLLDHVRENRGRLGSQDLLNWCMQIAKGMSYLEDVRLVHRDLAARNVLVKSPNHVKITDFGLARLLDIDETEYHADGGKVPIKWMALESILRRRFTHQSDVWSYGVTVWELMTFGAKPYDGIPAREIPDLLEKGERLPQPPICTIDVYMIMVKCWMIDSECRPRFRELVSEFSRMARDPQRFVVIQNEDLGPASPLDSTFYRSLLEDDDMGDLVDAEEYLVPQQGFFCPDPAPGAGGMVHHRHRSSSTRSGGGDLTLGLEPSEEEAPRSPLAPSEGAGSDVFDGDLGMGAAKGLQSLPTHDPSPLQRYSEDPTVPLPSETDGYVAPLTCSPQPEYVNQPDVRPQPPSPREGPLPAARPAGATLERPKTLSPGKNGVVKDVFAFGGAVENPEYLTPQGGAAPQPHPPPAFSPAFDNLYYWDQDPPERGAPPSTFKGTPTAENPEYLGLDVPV

Consider `O=C1CCCCCC1C1(O)C(=O)Nc2ccccc21` (stereo not drawn), for which the viability is 100% in [1]; 100% (inactive) in experiment [3]; 87.9% (inactive) in experiment [4]; 95.7% (inactive) in experiment [5]; 94.4% in experiment [6] (setting [16]); 95.7% in [6] (setting [17]). Moreover, the figures for the viability in [12] and in experiment [13] were 99.7% (inactive) and 95% (inactive), respectively. In addition, in experiment [2], the Her2 level is 96.5% (inactive). The differential viability (reversal) in [6] (H69AR cells + 2 uM doxorubicin) was 1.21% (inactive). Also, the inhibition is -4.68% (inactive) in experiment [7], -1.67% (inactive) in experiment [8] and 1.43% (inactive) in experiment [14]. Also, the values for the growth inhibition in experiment [9] and in experiment [10] were -0.65% (inactive) and -10.4% (inactive), respectively. Further, the viability increase in experiment [11] was -2.3% (inactive). In addition, the RAM network inhibition in experiment [15] was 1.29% (inactive).

As for `Cc1ccc(S(=O)(=O)N2CCC(C(=O)N3CCN(Cc4ccccc4)CC3)CC2)cc1`, the viability in experiment [1] was 99%; in experiment [3] it was 99% (inactive); in [4] it was 100% (inactive); in experiment [5] it was 85.3% (inactive); in experiment [6] (setting [16]) it was 101%; in experiment [6] (setting [17]), 85.3%. For the same molecule, the viability in experiment [12] is 90.5% (inactive); in experiment [13], 92.6% (inactive). Further, the Her2 level in experiment [2] was 91% (inactive). In experiment [6] (H69AR cells + 2 uM doxorubicin), the differential viability (reversal) was -15.4% (inactive). The inhibition in [7] is -1.73% (inactive); in experiment [8], -0.33% (inactive); in experiment [14], 2.2% (inactive). The growth inhibition in [9] was -8.33% (inactive); in experiment [10], 0.335% (inactive). Also, the viability increase in experiment [11] was 1.01% (inactive). Moreover, in [15], the RAM network inhibition is 4.44% (inactive).

`Fc1cccc(Nc2ncnc3c2cnn3-c2ccccc2)c1`: the viability was 83.5% in [1]; 83.5% (inactive) in experiment [3]; 54.9% (inactive) in [4]; 37.9% (active) in experiment [5]; 69.5% in [6] (setting [16]); 37.9% in experiment [6] (setting [17]). Also, the viability in experiment [12] is 71.5% (inactive); in experiment [13], 70.2% (inactive). Besides, the Her2 level in experiment [2] is 70.5% (inactive). Besides, the differential viability (reversal) in experiment [6] (H69AR cells + 2 uM doxorubicin) is -31.6% (inactive). Moreover, the inhibition in experiment [7] was 2.4% (inactive); in experiment [8] it was -1.67% (inactive); in experiment [14], 0.315% (inactive). Moreover, the growth inhibition in [9] was -5.18% (inactive); in experiment [10], -6.66% (inactive). For the same molecule, the viability increase in experiment [11] is -5.13% (inactive). Also, the RAM network inhibition in experiment [15] is 0.26% (inactive).

`CCCc1cc(C(=O)Nc2ccc(C(C)=O)cc2)no1`: the viability was 80.5% in experiment [1]; 80.5% (inactive) in experiment [3]; 77.7% (inactive) in [4]; 99.5% (inactive) in experiment [5]; 93.9% in [6] (setting [16]); 99.5% in experiment [6] (setting [17]). Further, the viability in experiment [12] is 98.5% (inactive); in experiment [13] it was 104% (inactive). For the same molecule, the Her2 level in experiment [2] was 91% (inactive). For the same molecule, the differential viability (reversal) in experiment [6] (H69AR cells + 2 uM doxorubicin) was 5.59% (inactive). Besides, the inhibition was 1.92% (inactive) in [7], -1% (inactive) in experiment [8] and 2.74% (inactive) in experiment [14]. Moreover, the values for the growth inhibition in experiment [9] and in experiment [10] were -0.51% (inactive) and -1.09% (inactive), respectively. Also, in experiment [11], the viability increase was -0.27% (inactive). In addition, in experiment [15], the RAM network inhibition was 6.52% (inactive).

For the molecule `CC(=O)NC(C)c1nc2ccccc2n1C(C)C` (stereo not drawn), the viability in [1] is 90%; in experiment [3], 90% (inactive); in experiment [4], 88.1% (inactive); in experiment [5], 93.9% (inactive); in experiment [6] (setting [16]), 81.5%; in experiment [6] (setting [17]), 93.9%. Further, the viability is 84.8% (inactive) in experiment [12] and 90% (inactive) in experiment [13]. For the same molecule, the Her2 level in experiment [2] was 106% (inactive). For the same molecule, in [6] (H69AR cells + 2 uM doxorubicin), the differential viability (reversal) is 12.4% (inactive). The inhibition in [7] is -2.8% (inactive); in experiment [8], -2% (inactive); in experiment [14], 3.16% (inactive). Moreover, the growth inhibition in experiment [9] is -5.54% (inactive); in experiment [10], -15.8% (inactive). The viability increase in experiment [11] was -2.65% (inactive). The RAM network inhibition in experiment [15] is -0.31% (inactive).

Consider `Cc1cc(C)cc(N(CC(=O)Nc2cccc(C)n2)S(=O)(=O)c2c(C)noc2C)c1`, for which the viability was 88.5% in experiment [1]; 88.5% (inactive) in experiment [3]; 92.3% (inactive) in experiment [4]; 85.6% (inactive) in [5]; 73.8% in experiment [6] (setting [16]); 85.6% in [6] (setting [17]). In addition, the viability in experiment [12] was 73.4% (inactive); in [13] it was 71.9% (inactive). Besides, in [2], the Her2 level is 97% (inactive). In addition, the differential viability (reversal) in experiment [6] (H69AR cells + 2 uM doxorubicin) was 11.8% (inactive). The inhibition in experiment [7] was -0.64% (inactive); in [8] it was -2% (inactive); in [14], 0.94% (inactive). Besides, the growth inhibition in experiment [9] is -12.3% (inactive); in experiment [10], -11.5% (inactive). In experiment [11], the viability increase is -4.06% (inactive). The RAM network inhibition in experiment [15] is 5.69% (inactive).

Consider `Cc1nnc(SCC(=O)Nc2ccc3c4c(cccc24)CC3)n1C`, for which the viability in [1] was 102%; in [3] it was 102% (inactive); in [4], 93.2% (inactive); in [5], 86.9% (inactive); in experiment [6] (setting [16]) it was 86.8%; in experiment [6] (setting [17]) it was 86.9%. Besides, the viability is 92.9% (inactive) in experiment [12] and 89.8% (inactive) in [13]. Also, the Her2 level in experiment [2] was 79% (inactive). For the same molecule, the differential viability (reversal) in [6] (H69AR cells + 2 uM doxorubicin) was 0.115% (inactive). The inhibition in experiment [7] was -6.08% (inactive); in experiment [8] it was -3.83% (inactive); in [14], 3.25% (inactive). In addition, the growth inhibition in experiment [9] was -0.36% (inactive); in experiment [10], -5.08% (inactive). Besides, the viability increase in experiment [11] was -4.3% (inactive). Further, in [15], the RAM network inhibition is 3.77% (inactive).

In the case of `Cc1ccccc1-n1c(Cn2c(=O)sc3ccccc32)nnc1SCC(N)=O`, the viability was 96.5% in [1]; 96.5% (inactive) in [3]; 92.3% (inactive) in experiment [4]; 84.8% (inactive) in experiment [5]; 78.6% in experiment [6] (setting [16]); 84.8% in [6] (setting [17]). For the same molecule, the figures for the viability in [12] and in [13] were 107% (inactive) and 106% (inactive), respectively. Further, the Her2 level in [2] was 94.5% (inactive). Further, the differential viability (reversal) in experiment [6] (H69AR cells + 2 uM doxorubicin) is 6.29% (inactive). In addition, the inhibition in [7] was -6.27% (inactive); in [8] it was -1.97% (inactive); in [14], 0.455% (inactive). Besides, the growth inhibition in experiment [9] was -3.65% (inactive); in [10], -3.06% (inactive). Moreover, the viability increase in experiment [11] was 1.68% (inactive). For the same molecule, the RAM network inhibition in [15] is 4.35% (inactive).

Turning to `C=C(C)Cn1c(-c2ccccc2)nc2ccccc21`, the viability in experiment [1] is 80%; in experiment [3], 80% (inactive); in experiment [4], 117% (inactive); in [5] it was 96.1% (inactive); in experiment [6] (setting [16]) it was 95.3%; in [6] (setting [17]) it was 96.1%. Moreover, the viability was 80.2% (inactive) in [12] and 87.8% (inactive) in experiment [13]. Also, the Her2 level in experiment [2] was 102% (inactive). For the same molecule, the differential viability (reversal) in experiment [6] (H69AR cells + 2 uM doxorubicin) was 0.815% (inactive). Moreover, the inhibition in experiment [7] is -2.8% (inactive); in experiment [8] it was -1.45% (inactive); in experiment [14] it was 1% (inactive). Further, the growth inhibition was -10.1% (inactive) in experiment [9] and -9.65% (inactive) in [10]. For the same molecule, the viability increase in experiment [11] is -1.92% (inactive). Further, the RAM network inhibition in [15] is 5.93% (inactive).

The viability is a read-out of living cells in per cent, often relative to untreated cells. Usually inhibition stands for the change of the read-out against control, counted positive when it falls.
